HPGD block: HPGD (human) dehydrogenase inhibition | purified HPGD, NADH fluorescence kinetic, PGE2 substrate | P15428 | AID 894 | actives 4.3% (n = 150,000) | Potency, µM, for the others: top-dose activity change, negative = inhibition, usual class: inhibitors; note: potency is the fitted concentration of half-maximal effect
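NADH formation kinetics: reaction with 30 uM PGE2 and 1 mM NAD+ (final), 20 nM enzyme, Tris-HCl pH 8 with Tween 20, after 15 min compound preincubation at room temperature. Fluorescence change, last versus first of five reads.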
ALDH1A1 block: inhibitors of human aldehyde dehydrogenase 1A1; P00352; AID 1030; actives 7.3% (n = 220,000); Purified ALDH1A1, NADH fluorescence, propionaldehyde substrate; Potency, µM (doses to about 75.3 µM), inactives show at the highest dose activity, negative = inhibition, actives largely listed as inhibitors;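 note: potency is the fitted concentration of half-maximal effect; plate controls were no enzyme wells and a reference inhibitor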
IMPase inh: IMPase inhibition in cells | inhibition (IP1 accumulation), % at 46.1 µM | 120,000 tested, under 10 active | AID 901 | CHO-M1 cells, IP1 accumulation, HTRF TR-FRET ratio | P97697; active = well fitted curve in the direction sought with a large enough effect in the signal ratio, not every such curve was filed as active; inconclusive = small, poorly fitted or top-dose-only effect, or a change in a side signal; inactive = no such curve, though single readings can be large or run the other way; the % refers to the signal ratio;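 note: cells stimulated with carbachol in lithium chloride buffer; plate controls were DMSO basal wells for no effect and reference inhibitor wells for full effect; higher means more IMPase inhibition seen as more IP1 and lower FRET ratio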
Target sequence (P97697 whole entry, looked up): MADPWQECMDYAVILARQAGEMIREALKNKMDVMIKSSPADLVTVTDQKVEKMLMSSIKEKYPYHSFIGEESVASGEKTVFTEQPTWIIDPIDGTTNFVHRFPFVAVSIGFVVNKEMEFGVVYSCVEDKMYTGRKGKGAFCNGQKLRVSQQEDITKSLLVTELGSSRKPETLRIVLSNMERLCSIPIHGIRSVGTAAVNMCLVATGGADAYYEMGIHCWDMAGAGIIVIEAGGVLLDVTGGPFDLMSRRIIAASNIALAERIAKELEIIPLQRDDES
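Cellular IMPase inhibition is scored as a rise in cytosolic IP1, detected by competitive TR-FRET between d2-labelled IP1 and a europium anti-IP1 antibody. M1-expressing CHO cells were stimulated with carbachol for 30 min at 37C, with lithium (50 mM LiCl) present in the buffer.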
* marks the source's active call; other numbers are inactive results; ? = inconclusive; nt = no result shown. Compounds with a hit are over-represented: about 9% of the library has one in this group of screens. Unless noted, calls come from the whole dose curve; as a rule, active = well fitted inhibition curve with a large enough effect (not every such curve was filed as active); inconclusive = small, poorly fitted or top-dose-only effect, or another doubt; inactive = no such curve, though single readings can be large or run the other way. Unless noted, % is set by controls: 0 for no effect and ±100 for the full control effect.

SMILES	HPGD block	ALDH1A1 block	IMPase inh
O=C(c1ccc(S(=O)(=O)Nc2ccc(F)cc2)cc1)N1CCN(C(=O)c2ccco2)CC1	-9.1%	?	6.8
O=S(=O)(NCc1ccccc1)c1ccc(S(=O)(=O)N(Cc2ccccn2)Cc2ccco2)cc1	-7.2%	5.1%	6.0
Cn1nc(-c2ccccc2)c(CO)c1Oc1ccc(F)cc1	nt	-4.7%	nt
Cc1nn(C)c(Oc2ccccc2)c1CCNC(=O)CCl	nt	22.4µM*	nt
CCCC(=O)c1ccc(N2CCCC2)c(F)c1	22.4µM*	?	-1.2
Cc1cc2n(n1)C(c1ccccc1)CC(c1ccc(Br)cc1)=N2 (stereo not given)	-16.4%	?	-7.6
c1csc(-c2nn3c(-c4ccncc4)nnc3s2)c1	-8.3%	13.4%	-3.1
CCN(Cc1ccccc1)C(c1cc2ccc(C)cc2[nH]c1=O)c1nnnn1CCOC (stereo not given)	-4.0%	?	0.1
Cn1cnnc1SCc1ccc(C(=O)N=Nc2c(O)n(C)c3ccccc23)cc1	-10.5%	2.1%	nt
CCOC(=O)C1CCN(C(c2cc3ccc(C)c(C)c3[nH]c2=O)c2nnnn2C2CCCCC2)CC1 (stereo not given)	-22.6%	20µM*	5.9
COc1ccccc1Nc1ccncc1[N+](=O)[O-]	nt	-4.7%	nt
O=C(c1ccco1)N1CCN(Cc2nnnn2CC2CCCO2)CC1 (stereo not given)	nt	20µM*	nt
Cc1cc(NC(=S)Nc2cccnc2)ccc1Br	nt	22.4µM*	nt
CN=C(c1ccco1)n1c(=S)nc(-c2ccco2)n(C)c1=S	?	10µM*	1.5
COc1ccc(S(=O)(=O)NCCOc2ccccc2)cc1-n1cnnn1	nt	8.91µM*	nt
Cc1cc(C)cc(OCC(=O)N/N=C/c2ccco2)c1	nt	2.3%	nt
CC12CCC(=O)N1C(C(=O)OCC(=O)Nc1sccc1C#N)CS2 (stereo not given)	-9.2%	-14.9%	4.5
O=S(=O)(Nc1ccc2c(c1)OCCO2)c1ccc(Br)s1	-27.0%	1.1%	5.4
Cc1cc(C)nc(-n2ncc3c2CC(c2cccc(Cl)c2)CC3=O)n1 (stereo not given)	nt	14.1%	nt
CN(C=O)CP(=O)(O)CN1CCCCC1	-7.6%	2.9%	17.5
Cn1c(N)c(C(=O)COC(=O)CSc2cccc3cccc(Cl)c23)c(=O)n(C)c1=O	nt	-4.3%	nt
COc1ccc(/C=C/C(=O)Nc2sc3c(c2C(=O)NCc2cccnc2)CCCC3)cc1	?	3.98µM*	-0.9
CCCC12CN3CC(C)(CN(C1)C3c1ccc(OC)cc1)C2=O (stereo not given)	-1.1%	?	13.1
CN(c1ccc(C(=O)NC2CC2)cc1)S(=O)(=O)c1ccccc1	12.6µM*	13.8%	9.8
N#Cc1c(-c2ccccc2)cc(-c2ccccc2)nc1SCC(=O)Nc1ccc(Cl)cc1	nt	nt	-0.8
SMILES	HPGD block	ALDH1A1 block	IMPase inh
NNC(=O)CCc1nc2ccc(O)cc2[nH]1	nt	-2.0%	nt
CC12CCCc3c(O)cc(=O)n(c31)-c1ccccc12 (stereo not given)	-8.6%	-1.8%	nt
O=C(NC1CCCCC1)C(c1ccc(F)cc1)N(CCN1CCOCC1)C(=O)c1ccc(-c2ccccc2)[nH]1 (stereo not given)	nt	4.5%	nt
COc1cccc(C(=O)Nn2c(-c3cccs3)nc3ccccc3c2=O)c1OC	-25.0%	-15.2%	nt
CCc1ccc(NC(=O)CSc2nc3ccccc3c(=O)n2CCCC(=O)NCCCN2CCOCC2)cc1	nt	-0.7%	nt
O=C(Nc1ccc(CN2CCOCC2)cc1)c1ccc(-c2cccc(Cl)c2)o1	?	?	2.3
COc1cc(/C=c2\sc3nc(=O)c(-c4ccccc4)nn3c2=O)ccc1OCCC(C)C	-9.7%	?	-5.7
OC(c1ccccc1)(c1ccc(F)cc1)C(c1ccccc1)N1CCOCC1 (stereo not given)	-9.9%	10.3%	-13.7
N#CC1(c2ccc(NC(=O)c3ccccc3F)cc2)CCCC1	-29.8%	5.01µM*	5.2
CN(C)/C=N/c1sc2c(c1C(N)=O)CCCC2	nt	-7.6%	nt
N#Cc1c(NC(=O)Cn2nc(C(F)(F)F)c3c2CCCC3)sc2c1CCC2	8.91µM*	7.94µM*	0.3
COc1ccc(S(=O)(=O)N2N=C(c3ccc(NS(C)(=O)=O)cc3)CC2c2ccco2)cc1 (stereo not given)	nt	22.4µM*	nt
COC(=O)C1C(c2ccc(OC)c(OC)c2)NC(c2ccc(OC)c(OC)c2)C(C(=O)OC)S1(=O)=O (stereo not given)	-7.3%	-1.7%	5.8
O=[N+]([O-])c1ccc(/C=N/n2c(C3CCCCC3)n[nH]c2=S)cc1	4.47µM*	-1.8%	5.0
COCCSc1nnc(NC(=O)Cc2ccccc2OC)s1	-15.6%	22.4µM*	13.8
CN1CCN(C(=O)c2sc(=S)n(-c3ccccc3)c2N)CC1	7.94µM*	3.16µM*	-4.0
Cc1cc(C(F)(F)F)nn1CC(=O)NNC(=S)Nc1cccc(Cl)c1	-4.7%	20µM*	-7.2

Screens deposited in PubChem BioAssay by National Center for Advancing Translational Sciences (NCATS).
